Jurkat NFkB inh – lowers PMA/ionomycin-induced NF-kB signal in Jurkat cells | PMA/ionomycin-induced NF-kB luciferase reporter, luminescence | inhibition, % at 4 µM | actives 0.53% (n = 330,000); in the data active means inhibition above about 50%
Beta apoptosis – beta cell apoptosis inhibition. INS-1E cytokine-induced death, ATP luminescence, 48 h; percent of positive-control rescue, neutral wells zero. protection from apoptosis, % (no concentration beside the values). actives 0.8% (n = 300,000). AID 435005;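 active means Every replicate reaches about 75%, or at least half do and their mean reaches it too, limit read from the data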;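 further: 0% = cytokine-treated negative control wells and 100% = positive control rescue; higher means more ATP so stronger rescue from cytokine killing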
697 NFkB inh – inhibitors of the PMA/ionomycin-induced NF-kB reporter in 697 B cells. inhibition, % at 4 µM. AID 435022. 697 B-cell NF-kB luciferase reporter, 16 h. actives 0.33% (n = 330,000); in the data active means inhibition above about 35%
Gli-Sufu block – Gli-Sufu pathway antagonism; Sufu-KO-LIGHT fibroblasts, Gli luciferase reporter luminescence; inhibition, % at 5 µM; actives 0.74% (n = 340,000);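 active means inhibition above about 55%, limit read from the data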;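 further: 0% = DMSO-treated cells and 100% = wells with medium but no cells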
Mdm2 MdmX PPI – human Mdm2/MdmX binding inhibition; O15151+Q00987; SaOS-2 split-luciferase Mdm2/MdmX complementation, luminescence; inhibition, % at 8 µM; actives 3% (n = 330,000);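 active means inhibition of at least 50% at 8 µM in the primary screen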
Target sequence (O15151 whole entry, looked up): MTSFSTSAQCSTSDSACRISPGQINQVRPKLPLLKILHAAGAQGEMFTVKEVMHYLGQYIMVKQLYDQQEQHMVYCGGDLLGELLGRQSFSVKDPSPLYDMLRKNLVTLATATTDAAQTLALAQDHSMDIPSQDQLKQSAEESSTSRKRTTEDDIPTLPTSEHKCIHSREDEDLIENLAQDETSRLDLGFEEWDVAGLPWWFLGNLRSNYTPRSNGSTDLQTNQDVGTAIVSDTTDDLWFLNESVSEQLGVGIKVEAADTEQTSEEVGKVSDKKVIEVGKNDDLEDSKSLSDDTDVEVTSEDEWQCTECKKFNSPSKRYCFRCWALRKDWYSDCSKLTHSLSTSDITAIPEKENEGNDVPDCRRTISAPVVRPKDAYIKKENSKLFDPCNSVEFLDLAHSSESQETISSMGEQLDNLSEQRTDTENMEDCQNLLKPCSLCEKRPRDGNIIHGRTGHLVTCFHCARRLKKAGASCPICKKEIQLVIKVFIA
Target sequence (Q00987 whole entry, looked up): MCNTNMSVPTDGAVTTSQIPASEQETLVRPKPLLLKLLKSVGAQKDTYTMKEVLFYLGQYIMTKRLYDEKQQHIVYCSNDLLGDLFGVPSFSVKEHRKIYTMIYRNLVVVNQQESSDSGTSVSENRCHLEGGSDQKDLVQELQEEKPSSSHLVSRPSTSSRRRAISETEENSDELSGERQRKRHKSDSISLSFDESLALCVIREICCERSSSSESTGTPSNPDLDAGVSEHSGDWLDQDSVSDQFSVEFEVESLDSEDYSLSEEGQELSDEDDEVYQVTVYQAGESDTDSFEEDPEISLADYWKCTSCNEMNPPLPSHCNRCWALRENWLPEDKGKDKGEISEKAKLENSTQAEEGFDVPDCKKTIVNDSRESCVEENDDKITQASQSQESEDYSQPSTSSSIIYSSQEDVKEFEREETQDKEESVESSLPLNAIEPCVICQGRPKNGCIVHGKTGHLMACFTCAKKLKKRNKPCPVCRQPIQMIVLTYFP
Mdm2 MdmX conf – confirmation of human Mdm2/MdmX interaction inhibitors | shares compounds with Mdm2 MdmX PPI | actives 55% (n = 10,000) | AID 489028 | Mdm2-MdmX binding, luminescent assay | inhibition, % at 8 µM; in the data active means inhibition above about 40%
Full FLuc ctr – inhibits full-length luciferase, flagging false Mdm2/MdmX hits. inhibition, % at 8 µM. actives 77% (n = 6,200). SaOS-2 full-length luciferase counterscreen, luminescence. shares compounds with Mdm2 MdmX PPI;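 active means mean inhibition at 8 µM reaching about 37%, which flags the compound as non-specific, limit read from the data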;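 further: p53-null SaOS-2 cells with luciferase driven by a doxycycline-inducible promoter; compound on cells about two nights before reading with doxycycline added after day one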
An asterisk follows results filed as active; . = no result given. Shown are actives, neighbours in structure and some others; about 4% of the full set was active somewhere.

SMILES | Jurkat NFkB inh | Beta apoptosis | 697 NFkB inh | Gli-Sufu block | Mdm2 MdmX PPI | Mdm2 MdmX conf | Full FLuc ctr
Cc1sc2nc(C3CC3)nc(SCC(=O)N3CCCc4ccccc43)c2c1C | -10 | 6 | -45 | . | 71* | 23 | .
O=C(Nc1nc(-c2ccccn2)cs1)c1cccc(-n2cnnn2)c1 | 16 | 76* | -26 | 22 | 77* | 69* | 26
O=C(CN1C(=O)NC2(CCCC2)C1=O)OCc1ccc(Cl)c(Cl)c1 | -2 | -6 | -3 | 16 | 16 | . | .
O=C(Oc1ccccc1Cl)C1CCN(C(=O)c2ccc(F)cc2)CC1 | 17 | 2 | 4 | -1 | 14 | . | .
Cc1cc(NC(c2cccnc2)c2ccc3cccnc3c2O)no1 (centres undefined) | 16 | 104* | -10 | -2 | 74* | 68* | 40*
COc1ccc(-c2noc(CSc3nc4sc(C)c(C)c4c(=O)n3-c3ccccc3)n2)cc1OC | 13 | 1 | -31 | 3 | 50* | 32 | .
C=CCN(C(=O)c1csnn1)C(C(=O)NC1CCCC1)c1cccs1 (centres undefined) | -8 | 1 | 13 | -15 | 13 | . | .
COc1cccc(-c2csc3ncnc(Sc4nnnn4C)c23)c1 | -6 | -2 | -85 | 35 | 98* | 80* | 20
COc1ccccc1CN1CC(C(=O)N2CCOCC2)CCC1=O (centres undefined) | -8 | -4 | 19 | 2 | 21 | . | .
COc1ccc(-c2oc(=O)c3cc(OC)c(OC)cc3c2C#C[C@]2(O)CC[C@H]3[C@@H]4CCc5cc(OC)ccc5[C@H]4CC[C@@]32C)cc1 | 35 | -2 | -1 | -14 | 70* | 10 | .
Cc1ccc2[nH]cc(/C=C/c3cc[n+](C)cc3)c2c1 | 28 | 121* | -5 | 26 | 72* | 61* | 57*
CC(=O)Oc1ccc(C(=O)Nc2cccc(C(=O)NC(C)(C)C)c2)cc1 | -4 | -5 | -6 | 1 | 24 | . | .
Cc1c(Cc2ccc3c(c2)OCO3)sc(NC(=O)C(C)(C)C)c1C#N | 24 | -2 | -23 | -4 | 58* | 36 | .
Clc1ccccc1CN1CCN(/N=C/C=C/c2ccco2)CC1 | -7 | 4 | -28 | -2 | -6 | . | .
CCOc1ccccc1CNC(=O)C1CCN(c2nnc(C)c3c(C)n(-c4ccc(C)cc4)nc23)CC1 | 34 | 59 | 2 | 4 | 100* | 76* | 5
CC#CCN1c2ccccc2[C@]23C[C@@H](C(=O)OC)N(C(C)=O)C2=NC(C(=O)OC)=C(C(=O)OC)[C@H]13 | 25 | -3 | 16 | -18 | -6 | . | .
COc1ccc(OC)c(NC(=O)c2cc(-c3cc(Cl)ccc3O)n[nH]2)c1 | -28 | 35 | -45 | 8 | 88* | 75* | 42*
COc1ccc(NC(=S)Nc2ccccn2)cc1 | -95 | 4 | -120 | -30 | -141 | . | .
O=C(NCCc1c[nH]c2ccccc12)C(=O)NCC1OCCN1S(=O)(=O)c1ccc(Cl)cc1 (centres undefined) | 9 | 8 | 5 | 2 | 51* | 49* | 37*
C[C@H](NC(=O)c1cc2cc(Cl)ccc2n1C)C(=O)N[C@@H](C(=O)O)c1ccccc1 | 0 | -10 | 8 | -20 | 7 | . | .
O=C(COc1ccc(Cl)cc1)Nc1ccc(C(=O)O)cc1NC(=O)COc1ccc(Cl)cc1 | 0 | -8 | 26 | 3 | -30 | . | .
O=C(Cn1nnc(-c2ccccc2)n1)N/N=C/c1cc([N+](=O)[O-])ccc1O | 5 | -3 | 1 | 7 | 53* | 12 | .
COc1cccc(/C=C/C(=O)Nc2ccc3nc4n(c(=O)c3c2)CCCC4)c1OC | 2 | . | 5 | 20 | 33 | . | .
O=C(Nc1nccs1)c1ncc(Cl)c(Cl)c1Cl | -8 | 0 | 1 | -1 | -4 | . | .
COc1cccc(C=NNC(=O)c2ccncc2)c1O | . | . | . | 24 | . | . | .
SMILES | Jurkat NFkB inh | Beta apoptosis | 697 NFkB inh | Gli-Sufu block | Mdm2 MdmX PPI | Mdm2 MdmX conf | Full FLuc ctr
CCCCc1c(O)nc(SCC(=O)c2ccccc2)n(-c2ccccc2OC)c1=O | -2 | -2 | 7 | 0 | 22 | . | .
Cc1nc(N2CCN(c3ccccn3)CC2)c2c(C)c(C(=O)Nc3c(C)cc(Br)cc3C)sc2n1 | 11 | 4 | -17 | 1 | 59* | 30 | .
CCc1ccc(-c2cc3c(=O)n(CC(=O)NCCN4CCCCC4C)nc(C)n3n2)cc1 (centres undefined) | -35 | 11 | -21 | -3 | 68* | 25 | .
O=C(Nc1nc2c(s1)CCCC2)c1ccc(Br)o1 | -95 | 3 | -186 | 5 | -156 | . | .
COc1cccc(-c2ccc3ncnc(NCc4ccc5c(c4)OCO5)c3c2)c1 | -77 | -27 | -38 | -22 | 74* | 76* | 53*
CC(C)C[C@@H](CNCC(=O)[C@H](Cc1ccccc1)NC(=O)c1[nH]cnc1C(=O)N[C@@H](C)CN)NC(=O)c1nc[nH]c1C(=O)N[C@@H](C)C(=O)O | . | . | . | 3 | . | . | .
O=C(OCn1ncc(Br)c(Br)c1=O)c1ccccc1Cl | 21 | 112* | -29 | 12 | 99* | 98* | 2
CCOC(=O)C1CC2CC(C1)CN(C(=O)C1CCCCC1)C2 (centres undefined) | 0 | -5 | 18 | 1 | 2 | . | .
C[C@H]1CN([C@@H](C)CO)C(=O)Cc2cc(NC(=O)CCC(F)(F)F)ccc2O[C@H]1CN(C)S(=O)(=O)c1ccc(F)cc1 | -7 | -8 | 12 | -20 | 43 | . | .
CC(C)(C)OC(=O)NCCCCCc1cn([C@@H](CO)C(=O)NCCCCCCCCCCC(=O)N2CCN(C(=O)OC(C)(C)C)CC2)nn1 | 29 | 109* | -38 | 60* | 62* | 6 | .
Cc1ccc(-n2nnnc2Sc2ccc(S(=O)(=O)NCCN(C)C)cc2[N+](=O)[O-])cc1 | . | 9 | . | 13 | . | . | .
CC(=O)N=c1sccn1CC(O)c1ccc(Br)cc1 (centres undefined) | 0 | . | -6 | -13 | -1 | . | .
O=C(CC1C[C@H](C(=O)N2CCCCC2)[C@@]2(CCc3ccccc3)c3[nH]c4ccccc4c3CCN2C1=O)NCc1cccc(C(F)(F)F)c1 (some centres undefined) | 29 | 28 | -6 | 1 | 38 | . | .
COc1cccc(C2=Nn3c(nnc3-c3ccccc3O)SC2)c1 | 5 | 10 | -22 | 6 | 20 | . | .
CCCNC(=O)c1ccc2c(=O)c(O)c(-c3ccc(F)cc3)[nH]c2c1 | 5 | 14 | -22 | -1 | 69* | 19 | .
CCOc1ccccc1NC(=O)c1cc(C(=O)c2cc(Br)ccc2O)coc1=N | 3 | 2 | 16 | 4 | 55* | 60* | 69*
CCCCCc1nc2c(c(=O)c3ccccc3n2C)c(=O)n1Cc1ccc(OC)cc1 | 11 | 7 | -8 | -2 | 51* | 18 | .
CN1CCN(c2ccccc2NC(=O)c2cc3c(s2)-c2ccccc2OC3)CC1 | 11 | 4 | -11 | -20 | 57* | 52* | 63*
O=C(CSc1nc(Nc2ccccc2)nc(N2CCOCC2)n1)Nc1ccccc1Cl | -6 | 14 | -39 | 7 | 75* | 25 | .
O=C(O)CSc1ncnc2sc3c(c12)CCCC3 | -14 | -4 | -8 | 8 | 7 | . | .

Assay outcomes deposited in PubChem BioAssay by several laboratories.
